The values below come from PubChem BioAssay (NCATS).

Each structure is given as a SMILES string. Several values for one entry are separate records, joined by “and”; a condition that tells them apart may be missing. Identical values can stand only once. Inconclusive results are not listed. Unmarked numbers belong to inactive results. Activity calls are given as the source filed them. Calls come from the whole dose curve; as a rule, active = well fitted curve in the direction sought with a large enough effect; inconclusive = small, poorly fitted or top-dose-only effect, or another doubt; inactive = no such curve, though single readings can be large; an effect the other way counts as inactive or inconclusive.

Experiment [1] is described as follows: Viability qHTS for spleen associated tyrosine kinase inhibitor (SYKi) naive MV4-11 cells (AID 1963823). Note: nearly all actives have a fitted effect of over 40% in size. Note: potency is the fitted concentration of half-maximal effect. In outline:
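Compounds were dispensed acoustically onto plates, MV4-11 cells (SYKi-naive) added at 500 per well, and plates incubated 72 hr at 37 C. CellTiter-Glo was added and luminescence measured after 10 min.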

Experiment [2] in a line: Viability qHTS for spleen associated tyrosine kinase inhibitor (SYKi) drug resistant MV4-11 cells (AID 1963824). Note: nearly all actives have a fitted effect of over 35% in size. Note: potency is the fitted concentration of half-maximal effect. In outline:
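SYK inhibitor-resistant MV4-11 AML cells, 500 per well, added to predispensed compounds and incubated 72 hr at 37 C, 5% CO2. Viability measured by CellTiter-Glo luminescence after 10 min at room temperature.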

Experiment [3] is described as follows: Quantitative highthroughput screen to assess conditional lethalithy of NOMO1 cells grown in RPMI1640 with untreated serum (RPMI+s) (AID 1963876).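 For Viability: 100% = DMSO wells and 0% = empty wells without cells.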 Note: nearly all actives have a fitted effect of over 35% in size. Note: potency is the fitted concentration of half-maximal effect. In outline:
(§1)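 Each medium arm—HPLM with 10% dialyzed FBS, or RPMI1640 with 5 mM glucose and 10% untreated or dialyzed FBS—was screened against an 11-point, 3-fold compound titration for 48 h at 37 °C, with CellTiter-Glo luminescence as endpoint.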

Experiment [4] is described as follows: Quantitative highthroughput screen to assess conditional lethalithy of NOMO1 cells grown in RPMI1640 with dialyzed fetal bovine serum (RPMI+ds) (AID 1963877).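 Note: series mostly up to about 46 µM; 100% = DMSO control wells and 0% = empty wells; nearly all actives have a fitted effect of over 30% in size.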 In outline: as §1
Experiment [5] in a line: Quantitative highthroughput screen to assess conditional lethalithy of P12 Ichikawa cells grown in Human Plasma-Like Medium with dialyzed fetal bovine serum (HPLM+ds) (AID 1963879). For Viability: series mostly up to about 46 µM. Note: nearly all actives have a fitted effect of over 35% in size. Note: potency is the fitted concentration of half-maximal effect. The conditions noted are these: Potency: viability. In outline: as §1
The nature of experiment [6]: Cellular viability qHTS for adrenocortical cancer (ACC) cell line NCI-H295R (AID 1963990). Note: nearly all actives have a fitted effect of over 60% in size. Note: potency is the fitted concentration of half-maximal effect. In outline: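 Viability of NCI-H295R after 48 h of treatment (final up to 46 uM) measured through cellular ATP luminescence.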
In general terms: In qHTS, concentration-response curves come from the screen itself.

A short description of experiment [7]: Quantitative highthroughput screen to assess conditional lethalithy of P12 Ichikawa cells grown in RPMI1640 with dialyzed fetal bovine serum (RPMI+ds) (AID 1963880).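 For Viability: 100% = DMSO wells and 0% = empty wells on each plate.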 Note: nearly all actives have a fitted effect of over 35% in size. Note: potency is the fitted concentration of half-maximal effect. The conditions noted are these: Potency: P12-Ichikawa viability. Put shortly: as §1
Experiment [8] can be described thus: Quantitative highthroughput screen to assess conditional lethalithy of P12 Ichikawa cells grown in RPMI1640 with untreated serum (RPMI+s) (AID 1963881).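 For Viability: series mostly up to about 46 µM; 100% = DMSO wells and 0% = empty wells without cells.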 Note: nearly all actives have a fitted effect of over 35% in size. Note: potency is the fitted concentration of half-maximal effect. As to conditions: Potency: viability. Put shortly:
as §1

The nature of experiment [9]: Quantitative highthroughput screen to assess conditional lethalithy of SEM cells grown in Human Plasma-Like Medium with dialyzed fetal bovine serum (HPLM+ds) (AID 1963882). For Viability: series mostly up to about 46 µM. Note: nearly all actives have a fitted effect of over 35% in size. Note: potency is the fitted concentration of half-maximal effect. Put shortly:
as §1

The nature of experiment [10]: Quantitative highthroughput screen to assess conditional lethalithy of SEM cells grown in RPMI1640 with unreated serum (RPMI+s) (AID 1963883).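 For Viability: 100% = DMSO wells and 0% = empty wells without cells.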 Note: nearly all actives have a fitted effect of over 35% in size. Note: potency is the fitted concentration of half-maximal effect. Put shortly:
as §1

Experiment [11] can be described thus: Quantitative highthroughput screen to assess conditional lethalithy of NOMO1 cells grown in Human Plasma-Like Medium with dialyzed fetal bovine serum (HPLM+ds) (AID 1963878).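 For Viability: 100% = DMSO wells and 0% = empty wells on each plate.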 Note: nearly all actives have a fitted effect of over 35% in size. Note: potency is the fitted concentration of half-maximal effect. In outline:
as §1

Experiment [12] is described as follows: Cellular viability qHTS for adrenocortical cancer (ACC) cell line SW-13 (AID 1963989).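 For activity (max response): cells grown in serum-free medium with ITS supplement; % is set by controls: 0 for no effect and ±100 for the full control effect.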 Note: nearly all actives have a fitted effect of over 65% in size. Note: potency is the fitted concentration of half-maximal effect. The conditions noted are these: SW-13 ACC cells viability, CellTiter-Glo, 48 h; activity (max response): stronger effect = lower value. Put shortly:
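Here, serum-free SW-13 cultures were dosed up to 46 uM. Following 48 h, ATP-dependent luminescence (CellTiter-Glo) reported viable cells, and logistic modeling produced IC50 values.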

Experiment [13] is described as follows: Quantitative highthroughput screen to assess conditional lethalithy of SEM cells grown in RPMI1640 with dialyzed fetal bovine serum (RPMI+ds) (AID 1963884).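 For Viability: series mostly up to about 46 µM; 100% = DMSO control wells and 0% = empty wells without cells.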 Note: nearly all actives have a fitted effect of over 35% in size. Note: potency is the fitted concentration of half-maximal effect. Put shortly:
as §1

For the molecule `COc1ccc2c(Oc3ccc(NC(=O)c4c(C)n(CC(C)(C)O)n(-c5ccccc5)c4=O)nc3)ccnc2c1`, the Potency is 0.166 µM (active) in experiment [1] and 0.332 µM (active) in [2]. The Potency result in experiment [3], in [4], in experiment [5] and in experiment [6] was “inactive” in each case.

Take `Cc1cnc(Nc2ccc(OCCN3CCCC3)cc2)nc1Nc1cccc(S(=O)(=O)NC(C)(C)C)c1`: the Potency in experiment [1] is 146 nM (active) and 186 nM (active); in experiment [2], 366 nM (active) and 417 nM (active); in [9], 10.5 µM (active); in [6] it was 10 µM (active). Moreover, the Potency entry in [3], in [4], in [7], in [8] and in experiment [10] was “inactive” throughout.

As for `Cc1ccccc1N1C(=O)c2cc(S(N)(=O)=O)c(Cl)cc2NC1C` (configuration not stated), the Potency result in experiment [1], in experiment [2], in [3], in experiment [11], in experiment [5] and in experiment [7] was “inactive” throughout. Also, the Potency result in experiment [8], in experiment [9], in experiment [10] and in experiment [6] was “inactive” throughout. The activity (max response) in experiment [12] is 17.3%.

On to `CC(C)c1cnn2c(NCc3ccccc3)cc(NCCCCCCN)nc12`, for which the Potency in [1] is 16.6 µM (active); in experiment [2], 14.8 µM (active). Moreover, the Potency entry in experiment [3], in experiment [4], in experiment [7], in experiment [8], in experiment [9] and in experiment [13] was “inactive” in each case.

In the case of `CN1C(=O)C(Cc2c[nH]c3ccccc23)NC1=S` (configuration not stated), the Potency entry in experiment [1], in experiment [3], in [11], in experiment [5], in experiment [7] and in [8] was “inactive” in each case. Further, in experiment [6], the Potency entry is “inactive”. Moreover, the Potency in experiment [2] was 8.33 µM (active). For the same molecule, the activity (max response) in experiment [12] is 7.04%.

Turning to `O=C(O)Cc1cccc(OCCCN(Cc2cccc(C(F)(F)F)c2Cl)CC(c2ccccc2)c2ccccc2)c1`, the Potency was 20.9 µM (active) in experiment [1], 16.6 µM (active) in [2] and 22.4 µM (active) in experiment [6]. Besides, the Potency entry in [3], in experiment [4], in [7], in [8], in experiment [9] and in experiment [10] was “inactive” throughout. The Potency entry in experiment [13] was “inactive”.

With `COc1cc(F)c(F)c(Nc2ccc(I)cc2F)c1NS(=O)(=O)C1(C[C@H](O)CO)CC1`, the Potency in experiment [1] was 0.332 µM (active); in experiment [2], 0.525 µM (active); in experiment [10], 20.9 µM (active); in experiment [12], 14.1 µM (active); in experiment [6] it was 20 µM (active). Further, the Potency entry in [3], in experiment [4] and in [8] was “inactive” each time.

Consider `CNC(=O)c1cc(Oc2ccc(NC(=O)Nc3cc(C(C)(C)C)nn3-c3ccc4ncccc4c3)c(F)c2)ccn1`, for which the Potency is 0.0366 µM (active) in experiment [1]; 73.1 nM (active) and 52.5 nM (active) in [2]; 0.469 µM (active) in experiment [13]; 28.2 µM (active) in [12]; 31.6 µM (active) in experiment [6]. Also, the Potency entry in experiment [3], in [11], in [5], in experiment [7] and in [8] was “inactive” each time.

As for `O=C(O)CCNc1cc(N2CCc3ccccc3CC2)nc(-c2ccccn2)n1`, the Potency result in experiment [1], in experiment [2], in [3], in experiment [4], in [5] and in [9] was “inactive” each time. The Potency entry in experiment [10], in [13] and in experiment [6] was “inactive” throughout. In addition, in [12], the activity (max response) was 0.209%.

Turning to `O=C(c1ccc(OCCN2CCCCC2)cc1)c1c(-c2ccc(O)cc2)sc2cc(O)ccc12`, the Potency in [1] was 14.8 µM (active) and 16.4 µM (active); in experiment [2] it was 13.3 µM (active) and 16.6 µM (active) and 10.3 µM (active); in experiment [12], 20.6 µM (active) and 25.1 µM (active); in [6], 9.2 µM (active) and 31.6 µM (active). The Potency result in [3], in experiment [4] and in [10] was “inactive” in each case.

`Oc1ccc(-c2nc(-c3ccc(F)cc3)c(-c3ccncc3)[nH]2)cc1`: the Potency in [1] was 9.34 µM (active); in [2] it was 8.33 µM (active); in [3] it was 10.5 µM (active); in [11], 3.72 µM (active); in experiment [5], 5.26 µM (active); in experiment [7], 13.2 µM (active). Moreover, the Potency in experiment [8] is 16.6 µM (active); in experiment [9], 0.662 µM (active); in experiment [10], 0.469 µM (active); in experiment [13] it was 0.372 µM (active). Moreover, the Potency result in experiment [6] is “inactive”.

Consider `FC(F)(F)c1ccc(Nc2nc3ccc(Oc4ccnc(-c5ncc(C(F)(F)F)[nH]5)c4)cc3[nH]2)cc1`, for which the Potency in experiment [1] was 1.64 µM (active); in [2], 4.17 µM (active); in experiment [9], 18.7 µM (active); in [10], 18.7 µM (active); in [13] it was 16.6 µM (active); in experiment [12], 22.4 µM (active). In addition, the Potency in experiment [6] was 11.2 µM (active). Also, the Potency result in experiment [3] and in experiment [11] was “inactive” each time.

Turning to `CCOC(=O)[C@H](CCc1ccccc1)N[C@H]1CS[C@H](c2cccs2)CN(CC(=O)O)C1=O`, the Potency is 7.42 µM (active) in experiment [1]; 13.3 µM (active) and 5.9 µM (active) in [2]; 10.5 µM (active) in experiment [3]; 5.26 µM (active) in experiment [11]; 14.8 µM (active) in experiment [7]; 9.35 µM (active) in experiment [8]. Besides, the Potency entry in [9] and in experiment [6] was “inactive” each time. In addition, in experiment [12], the activity (max response) is 6.33% and 0.504%.

As for `Cc1ccc(C(=O)Nc2cccc(C(F)(F)F)c2)cc1-c1ccc2nc(NCCN3CCOCC3)ncc2c1`, the Potency in [1] is 184 nM (active) and 372 nM (active); in experiment [2] it was 366 nM (active) and 742 nM (active); in experiment [3], 5.9 µM (active); in experiment [11] it was 4.18 µM (active); in experiment [9] it was 4.69 µM (active); in experiment [10] it was 4.18 µM (active). For the same molecule, the values for the Potency in [13], in experiment [12] and in experiment [6] were 4.18 µM (active), 14.1 µM (active) and 22.4 µM (active), respectively.

In the case of `c1ccc2c(Oc3nc(Nc4ccc(N5CCOCC5)cc4)c4ncn(C5CCCCC5)c4n3)cccc2c1`, the Potency in [1] is 1.84 µM (active) and 2.35 µM (active); in experiment [2], 1.84 µM (active) and 4.17 µM (active). The Potency result in experiment [3], in [11], in experiment [5], in experiment [7] and in experiment [6] was “inactive” each time. For the same molecule, the activity (max response) in [12] was -10%.

For `O=C(Nc1ccccc1Br)N[C@@H]1CCN(c2ccc(C(F)(F)F)cn2)C1`, the Potency was 14.8 µM (active) in [1] and 23.5 µM (active) in experiment [2]. Besides, the Potency entry in [3], in experiment [11], in experiment [5], in experiment [7], in [9] and in experiment [10] was “inactive” each time. Further, the Potency entry in experiment [13] was “inactive”.

Turning to `NNC(=O)c1ccncc1`, the Potency entry in [1], in experiment [2], in experiment [3], in [11], in experiment [9] and in experiment [10] was “inactive” throughout. In addition, in [6], the Potency entry was “inactive”. Further, the Potency in [5] was 16.6 µM (active). Also, the activity (max response) in experiment [12] was 13.1% and -0.369%.
